Reference: PubChem BioAssay AID624202 (National Center for Advancing Translational Sciences (NCATS), 2012)
The campaign covered roughly 380,000 compounds. About 4,000 (1.1%) were called active. Entries that show only a call come without a potency. About 3% were inconclusive and are not listed. The call rests on the fitted dose curve; in most records, active means well fitted activation curve with a large enough effect; inconclusive means small, poorly fitted or top-dose-only effect; inactive means no such curve, though single readings can be large or run the other way. For the sample, actives were picked, then their nearest neighbours and some compounds at random.

Experiment: qHTS Assay to Identify Small Molecule Activators of BRCA1 Expression; further: nearly all actives have a fitted effect of over 80% in size
Conditions: MCF7-BRCA1-FFLuc reporter, luminescence, 48 h; series mostly up to 46.1 µM
Outline: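 First, MCF7-BRCA1-FFLuc cells (2000/well) attach for 2 h; next, compounds are pin-added and incubated 48 h at 37 °C; finally, luciferase reagent is added and luminescence read after 15 min.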
Potency means the concentration at half of the fitted maximal effect.

SMILES | Potency | activation
CCOc1ccc(CCNC(=O)c2csc3c2CCCCC3)cc1 | inactive | 
COc1ccc2c(c1)c(N1CCCC1=O)c(C(=O)Nc1ccccc1C(F)(F)F)n2C | inactive | 
COc1ccc(-c2noc(CSc3nc(C)cc(=O)[nH]3)n2)cc1OC | inactive | 
Cc1cc2c(cc1S(=O)(=O)CCC(=O)Nc1ccc(OC(F)(F)F)cc1)OCC(=O)N2 | inactive | 
c1csc(-c2nc(-c3ccncc3)no2)c1 | 4.47 µM (active) | 
CCc1ccccc1NC(=O)Cn1c(=O)n(-c2cccc(C)c2)c(=O)c2c1c1cc(OC)ccc1n2C | inactive | 
O=C(Nc1nnc(SCc2c(Cl)cccc2Cl)s1)C1CCCO1 (configuration not stated) | inactive | 
COc1ccccc1NC(=O)Cn1cnc2ccc(S(=O)(=O)N3CCC(C)CC3)cc2c1=O | inactive | 
O=C(NCc1ccccn1)c1cc(-c2ccccc2Cl)on1 | 10 µM (active) | 
Cc1ccc(C(=O)NNC(=O)c2ccc3c(c2)OCCO3)cc1 | 6.31 µM (active) | 
COc1ccccc1C1C(C(=O)N2CCCCC2)=C(C)Nc2nc3ccccc3n21 (configuration not stated) | inactive | 
CCN(CC)S(=O)(=O)c1ccc(C(=O)N=c2sc3cccc(OC)c3n2C)cc1 | inactive | 
COc1ccc2c(c1)CCc1c(C(=O)N3CCc4ccccc4C3)noc1-2 | inactive | 
O=C(COc1ccccc1C(=O)Nc1ccccc1)Nc1cccc(F)c1 | inactive | 
CCCCC(CCCC)c1ccc(C=Nc2ccc(/C=C/c3ccnc4ccccc34)cc2)cc1 | inactive | 
CCc1ccccc1NS(=O)(=O)c1ccc2nc(-c3ccccc3)[nH]c2c1 | inactive | 
COc1cc(C)ccc1OCCSc1nc2ccc(NC(=O)c3ccc(C)cc3)cc2s1 | inactive | 
COc1ccc(Cl)cc1S(=O)(=O)Nc1cccc(C(=O)O)c1 | inactive | 
O=C(CSc1nnc(SCc2ccc(Cl)cc2)s1)N/N=C/c1ccccc1Cl | inactive | 
COCCn1c(SCC(=O)c2cc(C)ccc2C)nc2cc(C(=O)NC3CCCC3)ccc2c1=O | inactive | 
Cc1ccccc1C(=O)Nc1cc(C)c(O)c(-c2nc3ccccc3o2)c1 | inactive | 
CCCCOc1ccc(C(=O)NO)cc1 | inactive | 
Cc1ccc(OCCSc2nc3ccc(NC(=O)COc4ccc(C)cc4)cc3s2)cc1 | inactive | 
N#Cc1nc(/C=C/c2ccc(F)cc2)oc1NCc1ccc(F)cc1 | inactive | 
Cn1c(SCc2c(F)cccc2Cl)nnc1-c1cnccn1 | 2.51 µM (active) | 
Fc1ccc2nc(N3CCCCC3)sc2c1 | 4.47 µM (active) | 

SMILES | Potency | activation
O=C(C=CC(=O)Nc1ccc(F)cc1F)Nc1ccc(F)cc1F | inactive | 
COc1ccc(-c2cc(-c3ccc(F)cc3)nc3c2COc2ccccc2-3)cc1 | inactive | 
N#CC(=C1CCCC1)c1nc(-c2ccc(Cl)cc2)cs1 | 6.31 µM (active) | 
CC(C)(C)C(=O)Nc1cccc(-c2ccc[nH]2)n1 | inactive | 
COc1ccc(NC(=O)Cn2c(=O)cc(C)c3c(C)nn(-c4cccc(Cl)c4C)c32)cc1OC | inactive | 
CC(=O)Nc1ccc(NC(=O)C2CCCN(S(=O)(=O)c3ccc4c(c3)CCCC(=O)N4)C2)cc1 (configuration not stated) | inactive | 
Cc1ccc(-c2nn3c(=O)cc(CN4CCN(S(=O)(=O)c5ccc(Cl)cc5)CC4)nc3s2)cc1 | inactive | 
S=C(Nc1ccc2c(c1)OCO2)N1CCCC1 | inactive | 
O=C(NCC12CC3CC(CC(C3)C1)C2)c1cc2nc(-c3ccccc3)cc(C(F)(F)F)n2n1 | inactive | 
Fc1ccc(COc2cccc(-c3n[nH]c(=S)o3)c2)cc1 | inactive | 
Cc1ccc(C=O)cc1Cl | inactive | 
CC(=O)c1ccc(NC(=O)CCc2nc(-c3ccc(C)cc3)no2)cc1 | inactive | 
O=[N+]([O-])c1cccc(/C=N/Nc2ncc(Br)cn2)c1 | 4.47 µM (active) | 
O=C(Nc1cccc(Cl)c1N1CCOCC1)c1ccc2c(c1)OCCO2 | inactive | 
O=C(c1cnn2c1NC(=C1CC1)C=C2C(F)F)N1CCc2ccccc2C1 | inactive | 
Cc1ccc(C)c(N2CCN(C(=O)CN3C(=O)COc4ccc(S(=O)(=O)N5CCCCCC5)cc43)CC2)c1 | inactive | 
C=CCNC(=O)c1ccc2nc(-c3ccco3)c(-c3ccco3)nc2c1 | inactive | 
CS(=O)(=O)N1CCc2cc(C(=O)Nc3ccccc3)ccc21 | inactive | 
Cc1cc(Nc2cccc(C(F)(F)F)c2)nc2ccc(NC(=O)c3ccc(=O)[nH]c3)cc12 | inactive | 
Cc1ccccc1-n1c(C)cc(/C=C2\NC(=O)NC2=O)c1C | 10 µM (active) | 
C[N+]1(CC(=O)c2cccs2)CCOCC1 | inactive | 
S=c1[nH]nc(Nc2ccccc2)s1 | inactive | 
CC(=O)c1ccc[n+](C(C)CCC(C)[n+]2cccc(C(C)=O)c2)c1 (configuration not stated) | inactive | 
COc1cc(-c2nnc(NC(=O)C3=COCCO3)o2)cc(OC)c1OC | inactive | 
Cc1ccc2c(c1)-c1c(cnn1CC(=O)Nc1ccccc1C#N)CO2 | inactive | 
O=C(c1noc2c1CCCC2)N1CCc2ccccc2C1 | 5.62 µM (active) | 

SMILES | Potency | activation
SCc1nc2ccc(Cl)cc2[nH]1 | inactive | 
CCOc1ccc(NC(=O)CSc2nnc3c(n2)[nH]c2ccc(S(=O)(=O)N4CCOCC4)cc23)cc1 | inactive | 
C=CCNC(=O)c1ccccc1SCc1c(C)noc1C | inactive | 
CSc1nc2ccc(NC(=O)c3c(F)cccc3F)cc2s1 | 5.62 µM (active) | 
CCCN(CCC)C(=O)Cn1c(=O)n(-c2ccc(Cl)cc2)c(=O)c2c3c(sc21)CCCCC3 | inactive | 
CCc1nc2onc(C)c2c(=O)n1CC(=O)O | inactive | 
CCCN(CCC)c1ccc(C(O)c2nnc(-c3ccccc3)o2)cc1 (configuration not stated) | inactive | 
CCc1nn(CCCC(=O)NCc2ccccc2OC)c(=O)c2cc3occc3n12 | inactive | 
COc1cc2[nH]c(=O)n(Cc3ccc(C(=O)NCc4ccc(C)cc4)cc3)c(=O)c2cc1OC | inactive | 
CC1CCN(C2=NC(=O)/C(=C/c3cn[nH]c3-c3ccccc3)S2)CC1 | inactive | 
CO[C@H]1O[C@@H]2O[C@@]3(C)CC[C@@H]4[C@@H](C)CC[C@@H]([C@H]1C)[C@@]24OO3 | inactive | 
OC(COc1ccc2ccccc2c1)Cn1cncn1 (configuration not stated) | inactive | 
Cc1cc(Cl)ccc1OCCCC(=O)NCc1ccccn1 | inactive | 
CC1(C)C=Cc2c(ccc(C(=O)/C=C/c3ccccc3)c2O)O1 | inactive | 
Cn1cccc1C(=O)Nc1nccs1 | inactive | 
CCN(CC)CCNC(=O)c1cc2c(=O)oc3ccc(C)cc3c2s1 | inactive | 
Cc1ccc(NC(=O)C(c2ccccc2)N2CCN(C(=O)c3ccco3)CC2)cc1 (configuration not stated) | inactive | 
O=C(CCn1c(=O)c2ccccc2n(Cc2ccc(Cl)cc2)c1=O)NCc1ccc2c(c1)OCO2 | inactive | 
CCOC(=O)c1c(C)[nH]c(C)c1S(=O)(=O)N(C)CC(=O)N1CCN(c2ccccc2)CC1 | inactive | 
O=C(Cn1c(=O)n(Cc2ccccc2)c(=O)c2sc3ccccc3c21)Nc1ccccc1F | inactive | 
O=C1N=C(N2CCOCC2)S/C1=C\C=C/c1ccccc1 |  | 0.869% [at 1.84 µM, scaled: vehicle 0%, 10 µM genistein 100%] (inactive)
COC(=O)C1C(=O)c2c([nH]c(C(=O)OCCSC)c2C)CC1C (configuration not stated) | 28.2 µM (active) | 
Cc1cc(Cl)ccc1NC(=O)Cc1ccc(NC(=O)N2CCCCc3ccccc32)cc1 | inactive | 
Cc1ccnc(NC(=O)CCC(=O)N(CC(=O)NCc2ccccc2)Cc2ccco2)c1 | inactive | 
O=C(C1CCCN(S(=O)(=O)c2cccc3nonc23)C1)N1CCN(c2ccccc2F)CC1 (configuration not stated) | inactive | 
Fc1cccc(Cl)c1CSc1ccc(-c2ccco2)nn1 | 3.55 µM (active) | 

SMILES | Potency | activation
CCCCNC(=O)CSc1nccn1Cc1ccccc1 | inactive | 
CCN(CC(=O)NCCc1ccccc1)S(=O)(=O)c1ccc(C)cc1 | inactive | 
Cc1ccc(NC(=S)NC(NC(=O)Cc2cccc3ccccc23)C(Cl)(Cl)Cl)cc1 (configuration not stated) | inactive | 
O=C(Nc1ccc2c(c1)OCCO2)C1CCCC1 | inactive | 
Nc1ccc(N=Nc2ccccc2Cl)c(N)n1 | 3.55 µM (active) | 
CCCCOc1ccc(C(=O)Nc2cccc(-c3nc4ccccc4o3)c2C)cc1 | inactive | 
O=C(Nc1cccc([N+](=O)[O-])c1)N1CCc2ccccc2C1 | 10 µM (active) | 
CCCCCC(=O)Nc1ccc(-c2cn3cccnc3n2)cc1 | inactive | 
COc1ccccc1N1CCN(c2ncnc3onc(-c4ccc(F)cc4)c23)CC1 | inactive | 
O=C(Nc1ccc2nc(SCC(=O)N3CCc4ccccc43)sc2c1)c1ccccc1F | inactive | 
COc1ccc2oc(-c3ccc(C)c(NC(=O)c4sc5ccccc5c4Cl)c3)nc2c1 | inactive | 
COc1ccc2cc(-c3nc(Cl)c4c5c(sc4n3)CC(C)CC5)c(=O)oc2c1 (configuration not stated) | inactive | 
O=C(Nc1ccc2nc(SCCOc3ccccc3Cl)sc2c1)c1ccco1 | inactive | 
Cc1ccc(S(=O)(=O)c2nc(NCCCn3ccnc3)sc2Cl)cc1 | inactive | 
C/C(=N\NC(=O)c1ccc2ccccc2c1)c1cccnc1 | 10 µM (active) | 
CC(O)c1ccc(OCCN(C)c2ccccn2)cc1 (configuration not stated) | 11.2 µM (active) | 
COc1ccc(Nc2nc(NCc3ccco3)nc(N/N=C/c3ccccc3Cl)n2)cc1 | inactive | 
Cc1ccc(/C=N/NC(=O)CSc2nc3ccccc3o2)cc1 | 11.2 µM (active) | 
CSc1ccc(/C=C2\NC(=O)NC2=O)cc1 | inactive | 
COc1ccccc1C(=O)NC(=S)NC12CC3CC(CC(C3)C1)C2 | inactive | 
CCN(CC)C(=O)c1sc2nc(-c3ccccc3)ccc2c1N | 2.24 µM (active) | 
Cc1ccc(-n2c(=O)c3cccnc3n2CC(=O)NCc2ccc(F)cc2)cc1C | inactive | 
ClC/C=C/C[n+]1ccccc1Cl | inactive | 
CCc1nn(CC(=O)NCC(C)c2ccccc2)c(=O)c2cc3occc3n12 (configuration not stated) | inactive | 
